# From PubChem BioAssay
# Results filed as inconclusive are left out. Activity calls are given as the source filed them.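 The calls were made as follows, unless noted: active = inhibition above the screen-wide mean plus 3 SD, about 51%; inactive = the rest.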
# Legend:
# [1] = yeast TOR pathway RPL19A-GFP modulators, primary screen, cell-based, S. cerevisiae, multiplex flow cytometry (AID 1862; in the data active = percent of DMSO control GFP below about 86%;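 also: lower values mimic rapamycin by blocking the RPL19A rise seen in DMSO cells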); conditions: S. cerevisiae RPL19A-GFP strain, flow cytometry fluorescence, 3 h; at 10 µM; stronger effect = lower value
# [2] = modulators of MEP2-GFP levels in yeast, primary screen, S. cerevisiae, multiplex flow cytometry (AID 1867;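 active = GFP response, as percent of the DMSO control, above the screen-wide mean plus 3 SD, about 139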;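 also: median GFP channel fluorescence of barcode-gated MEP2-GFP cells measured by flow cytometry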); conditions: S. cerevisiae MEP2-GFP strain, 3 h, at 10 µM, stronger effect = higher value, 100% means same as DMSO wells
# [3] = modulators of CIT2-GFP expression in yeast, primary screen, S. cerevisiae, GFP fusion, multiplex flow cytometry (AID 1870;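 active = percent response above a set limit, the screen-wide mean plus 3 SD, cut at about 130% in these data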;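 also: barcoded CIT2-GFP strain pooled with four other GFP strains with rapamycin as positive control; median GFP fluorescence per well over plate mean of DMSO wells so 100% = DMSO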); conditions: 3 h, at 10 µM, stronger effect = higher value
# [4] = modulators of LAP4-GFP expression in yeast, primary screen, S. cerevisiae, multiplex flow cytometry (AID 1873;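 active = GFP signal, as percent of the solvent control, above the screen mean plus 3 SD, about 149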); conditions: 3 h, at 10 µM, stronger effect = higher value
# [5] = modulators of AGP1-GFP expression in yeast TOR pathway, primary screen, cell-based, multiplex flow cytometry, S. cerevisiae (AID 1887;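 active = GFP signal above the screen-wide mean plus 3 SD, that is over about 124.5% of the solvent control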;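 also: AGP1-GFP fusion strain of S. cerevisiae within a five-strain barcoded multiplex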); conditions: 3 h, at 10 µM, stronger effect = higher value
# [6] = inhibitors of CD8+ T cell-vesicle binding, pilot screen, LFA-1/ICAM-1 modulator project, MLPCN validation set, flow cytometry (AID 2523;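 active = response below a set limit, under 55% cells CD8-positive and vesicle-bound, and CD8 cells' 90th-percentile brightness under 279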;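 as to vesicle binding response: mean PE anti-B7-1 fluorescence of CD8+ cells relative to row control; 100% = QL9-loaded vesicles with DMSO vehicle in the same plate row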); conditions: 2C mouse CD8+ T cells, at 7 µM, stronger effect = lower value; double positive events: measured here: CD8+/vesicle+ event percentage
# [7] = biological target: Integrin beta-1 (Homo sapiens) + Integrin alpha-4 (Homo sapiens) (UniProt P13612+P05556); test: inhibition of HUTS-21 binding to VLA-4, pilot screen, VLA-4 allosteric modulator project, U937 cells, HUTS-21 mAb, flow cytometry, validation set (AID 2674;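 active = inhibition above 50%, about 3 SD of the validation set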;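 also: antibody binding induced by the VLA-4 ligand LDV present at three times its Kd; 0% = LDV ligand with antibody and no compound and 100% = antibody without LDV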); conditions: HUTS-21 LIBS mAb binding, at 6.7 µM, stronger effect = higher value, binding induced by LDV ligand
# Chain of Integrin beta-1 (Homo sapiens) + Integrin alpha-4 (Homo sapiens) (P05556 whole entry, looked up): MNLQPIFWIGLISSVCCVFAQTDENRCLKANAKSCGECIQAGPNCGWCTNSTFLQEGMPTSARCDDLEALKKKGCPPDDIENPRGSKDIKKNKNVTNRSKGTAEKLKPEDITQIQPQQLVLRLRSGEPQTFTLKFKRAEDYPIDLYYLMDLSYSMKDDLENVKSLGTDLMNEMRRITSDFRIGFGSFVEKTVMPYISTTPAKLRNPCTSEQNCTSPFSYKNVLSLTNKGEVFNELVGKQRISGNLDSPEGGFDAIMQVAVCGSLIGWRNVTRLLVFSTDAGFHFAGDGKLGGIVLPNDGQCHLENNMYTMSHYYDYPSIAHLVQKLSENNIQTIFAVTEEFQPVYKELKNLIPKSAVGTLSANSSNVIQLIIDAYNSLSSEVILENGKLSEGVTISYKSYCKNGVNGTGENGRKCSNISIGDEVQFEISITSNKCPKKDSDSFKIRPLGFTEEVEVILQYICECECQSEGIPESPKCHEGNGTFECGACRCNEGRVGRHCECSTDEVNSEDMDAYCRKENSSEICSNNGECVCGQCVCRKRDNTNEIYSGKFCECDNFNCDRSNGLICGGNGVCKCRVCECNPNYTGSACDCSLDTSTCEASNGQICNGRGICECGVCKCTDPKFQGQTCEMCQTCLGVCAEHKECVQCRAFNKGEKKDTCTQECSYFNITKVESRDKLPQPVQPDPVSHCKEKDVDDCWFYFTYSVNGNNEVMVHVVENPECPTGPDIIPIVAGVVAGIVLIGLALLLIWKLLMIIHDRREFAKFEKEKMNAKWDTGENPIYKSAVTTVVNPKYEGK
# Chain of Integrin beta-1 (Homo sapiens) + Integrin alpha-4 (Homo sapiens) (P13612 whole entry, looked up): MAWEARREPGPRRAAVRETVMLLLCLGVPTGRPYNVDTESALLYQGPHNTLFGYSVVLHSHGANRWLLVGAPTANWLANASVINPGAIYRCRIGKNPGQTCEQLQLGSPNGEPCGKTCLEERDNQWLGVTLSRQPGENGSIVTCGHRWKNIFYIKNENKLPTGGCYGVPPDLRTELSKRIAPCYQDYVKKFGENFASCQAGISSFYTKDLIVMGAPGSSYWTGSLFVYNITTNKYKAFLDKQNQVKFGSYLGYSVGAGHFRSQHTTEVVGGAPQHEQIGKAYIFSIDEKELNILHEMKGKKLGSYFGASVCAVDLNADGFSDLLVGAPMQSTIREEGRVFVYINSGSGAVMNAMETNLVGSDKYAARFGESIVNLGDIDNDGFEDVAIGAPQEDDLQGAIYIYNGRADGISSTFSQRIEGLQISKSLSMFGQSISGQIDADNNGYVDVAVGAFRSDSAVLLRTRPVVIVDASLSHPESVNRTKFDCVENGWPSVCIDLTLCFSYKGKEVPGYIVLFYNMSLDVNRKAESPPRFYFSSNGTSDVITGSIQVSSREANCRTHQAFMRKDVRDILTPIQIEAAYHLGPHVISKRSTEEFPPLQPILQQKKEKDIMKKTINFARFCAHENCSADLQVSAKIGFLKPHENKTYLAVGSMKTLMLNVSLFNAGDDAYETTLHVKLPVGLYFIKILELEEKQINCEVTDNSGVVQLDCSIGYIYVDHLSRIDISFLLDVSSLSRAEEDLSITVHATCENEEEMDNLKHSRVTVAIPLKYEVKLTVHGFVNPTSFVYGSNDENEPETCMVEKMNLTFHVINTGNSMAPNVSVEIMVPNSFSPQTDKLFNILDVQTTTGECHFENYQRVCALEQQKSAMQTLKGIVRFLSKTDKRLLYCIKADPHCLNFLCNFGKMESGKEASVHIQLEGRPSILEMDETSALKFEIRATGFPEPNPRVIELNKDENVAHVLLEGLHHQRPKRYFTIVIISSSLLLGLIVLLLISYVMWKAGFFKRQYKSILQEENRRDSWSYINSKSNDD
# [8] = superoxide lowering in aged yeast cells, pilot screen, validation compound set (AID 2706;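 active = superoxide response below 65% of plate, a cut near 3 SD across the whole screen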;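 also: yeast exposed to compound for one week at 30 degrees C before staining; 100% = mean of all compound wells on the same plate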); conditions: S. cerevisiae aging, superoxide DHE fluorescence; at 10 µM; stronger effect = lower value
# [9] = biological target: Beta-adrenergic receptor kinase 1 (Homo sapiens) (UniProt P25098); test: GRK2 binders displacing RNA aptamer, biochemical, validation, human GRK2, bead flow cytometry (AID 488806;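 active = aptamer binding inhibition above 30%, about 3 SD of noise from non-fluorescent compounds; inactive = inhibition at or below 30%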); conditions: bead-bound GRK2, FAM-aptamer displacement, at 10 µM, stronger effect = higher value
# Chain of Beta-adrenergic receptor kinase 1 (Homo sapiens) (P25098 whole entry, looked up): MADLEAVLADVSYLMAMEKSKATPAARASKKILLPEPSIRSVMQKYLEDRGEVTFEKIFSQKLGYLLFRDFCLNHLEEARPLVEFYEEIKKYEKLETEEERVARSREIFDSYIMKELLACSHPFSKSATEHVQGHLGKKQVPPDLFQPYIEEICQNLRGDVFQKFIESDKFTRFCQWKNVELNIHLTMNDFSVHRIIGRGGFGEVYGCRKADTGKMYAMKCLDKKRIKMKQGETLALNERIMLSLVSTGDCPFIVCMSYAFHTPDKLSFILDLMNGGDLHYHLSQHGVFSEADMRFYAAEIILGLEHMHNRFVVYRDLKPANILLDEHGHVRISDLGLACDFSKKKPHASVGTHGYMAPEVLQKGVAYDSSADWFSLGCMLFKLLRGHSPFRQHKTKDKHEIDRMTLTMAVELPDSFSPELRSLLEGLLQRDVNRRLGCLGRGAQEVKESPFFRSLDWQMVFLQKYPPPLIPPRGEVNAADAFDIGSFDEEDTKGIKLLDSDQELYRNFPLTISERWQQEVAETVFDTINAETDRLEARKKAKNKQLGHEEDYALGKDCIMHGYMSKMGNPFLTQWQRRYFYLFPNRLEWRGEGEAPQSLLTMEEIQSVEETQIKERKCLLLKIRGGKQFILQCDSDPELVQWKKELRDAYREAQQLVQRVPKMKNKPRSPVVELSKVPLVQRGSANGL
# [10] = biological target: Beta-2 adrenergic receptor (Homo sapiens) (UniProt P07550); test: beta2AR agonists driving receptor internalization, pilot screen, cell-based, FAP fluorogen, flow cytometry, validation set (AID 504459;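 active = percent response above 42, roughly 3 SD of non-fluorescent test compounds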;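 also: agonist-driven loss of surface beta2AR via internalization measured by FAP dye flow cytometry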); conditions: Am2.2-beta2AR cells, FAP surface receptor flow cytometry; at 10 µM; stronger effect = higher value
# Chain of Beta-2 adrenergic receptor (Homo sapiens) (P07550 whole entry, looked up): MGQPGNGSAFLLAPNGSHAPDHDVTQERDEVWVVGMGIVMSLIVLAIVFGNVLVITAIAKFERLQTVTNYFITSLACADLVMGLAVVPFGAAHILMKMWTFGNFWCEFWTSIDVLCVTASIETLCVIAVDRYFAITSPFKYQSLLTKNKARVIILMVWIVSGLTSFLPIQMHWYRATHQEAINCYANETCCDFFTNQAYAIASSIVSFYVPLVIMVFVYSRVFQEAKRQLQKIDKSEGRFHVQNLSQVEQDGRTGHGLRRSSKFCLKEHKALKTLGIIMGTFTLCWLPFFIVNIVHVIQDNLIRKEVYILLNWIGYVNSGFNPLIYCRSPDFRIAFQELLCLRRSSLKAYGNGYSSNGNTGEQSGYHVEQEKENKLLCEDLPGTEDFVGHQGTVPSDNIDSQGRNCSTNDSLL
# [11] = biological target: AP-2 complex subunit beta (Homo sapiens) (UniProt P63010); test: inhibitors of arrestin peptide binding to AP2, pilot screen, biochemical, validation set, GST-AP2 beads, flow cytometry (AID 504541;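 active = inhibition above 54%, about 3 SD of non-fluorescent compounds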;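 also: AP2 carries R879A mutation and is captured from E. coli lysate; bead-bound FITC arrestin peptide fluorescence measuring arrestin peptide binding to AP2; 0% = DMSO wells and 100% = excess unlabeled arrestin peptide control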); conditions: FITC arrestin peptide, at 10 µM, stronger effect = higher value, AP2 beta2 appendage fragment, R879A mutant
# Chain of AP-2 complex subunit beta (Homo sapiens) (P63010 whole entry, looked up, the tested form may be a part, one chain of several): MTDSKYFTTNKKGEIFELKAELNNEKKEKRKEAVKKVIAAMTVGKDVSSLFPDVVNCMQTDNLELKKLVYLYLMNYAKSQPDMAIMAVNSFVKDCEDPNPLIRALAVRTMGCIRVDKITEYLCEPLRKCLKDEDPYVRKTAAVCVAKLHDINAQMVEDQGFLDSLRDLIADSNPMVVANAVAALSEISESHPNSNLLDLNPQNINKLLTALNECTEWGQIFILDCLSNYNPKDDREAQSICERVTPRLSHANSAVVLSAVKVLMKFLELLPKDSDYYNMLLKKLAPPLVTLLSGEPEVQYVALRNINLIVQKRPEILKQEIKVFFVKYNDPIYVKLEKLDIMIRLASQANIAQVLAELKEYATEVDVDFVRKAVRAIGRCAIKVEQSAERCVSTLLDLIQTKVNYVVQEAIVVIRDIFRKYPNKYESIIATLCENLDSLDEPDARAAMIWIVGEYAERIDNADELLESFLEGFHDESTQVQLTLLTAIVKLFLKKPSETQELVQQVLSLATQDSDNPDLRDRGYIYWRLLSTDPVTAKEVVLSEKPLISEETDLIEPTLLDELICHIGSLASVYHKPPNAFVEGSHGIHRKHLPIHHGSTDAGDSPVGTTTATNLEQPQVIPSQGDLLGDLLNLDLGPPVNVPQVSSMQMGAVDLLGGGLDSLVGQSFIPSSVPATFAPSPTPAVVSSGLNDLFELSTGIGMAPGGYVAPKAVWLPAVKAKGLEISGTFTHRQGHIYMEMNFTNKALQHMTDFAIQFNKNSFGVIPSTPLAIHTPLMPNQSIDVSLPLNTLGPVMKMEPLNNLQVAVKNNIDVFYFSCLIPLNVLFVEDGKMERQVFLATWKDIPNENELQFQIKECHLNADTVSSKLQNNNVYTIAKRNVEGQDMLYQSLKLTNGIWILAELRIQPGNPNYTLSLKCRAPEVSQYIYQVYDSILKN
# [12] = yeast V-ATPase proton transport modulators, S. cerevisiae, pHLuorin, HTS validation (AID 504600; in the data active = response above about 15%;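 also: plate controls were DMSO for no effect and reference compound for full effect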); conditions: S. cerevisiae pHLuorin cytosolic pH, at 10 µM, stronger effect = higher value
# [13] = tested on: anti-desmoglein-3 scFv antibody binding to human DSG3; test: inhibitors of anti-DSG3 scFv binding to DSG3, pilot screen, biochemical, validation compound set, bead-based, flow cytometry (AID 588368;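 active = binding below the plate cutoff, the plate median minus 3 SD, with a reading above zero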;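 also: signal is the median channel fluorescence of bead-bound GFP antibody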); conditions: Protein G beads, DSG3-Fc, scFv-GFP binding, at 10 µM, stronger effect = lower value
# [14] = inhibitors of fungal efflux pumps CDR1, CDR2, MDR1, pilot screen, validation compound set, multiplex, phenotypic (AID 588506;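 active = efflux inhibition above 0.42, the validation set average plus 4 SD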;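 also: Nile Red retained in cells so higher fluorescence means more efflux inhibition; 0 = negative control wells and 1 = enniatin B 25 µM full block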); conditions: S. cerevisiae pump-expressing triplex, Nile Red efflux flow cytometry; at 10 µM; stronger effect = higher value; the pumps come from Candida albicans
# [15] = biological target: ATP-binding cassette sub-family B member 6 (Homo sapiens) (UniProt Q9NP58); test: ABCB6 transporter inhibitors, pilot screen, K562-ABCB6 cells, flow cytometry, validation set (AID 588550); conditions: K562-ABCB6 porphyrin accumulation, 1 h, at 10 µM, stronger effect = higher value;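 also: 0% = DMSO wells and 100% = benzethonium chloride 70 µM positive control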
# Chain of ATP-binding cassette sub-family B member 6 (Homo sapiens) (Q9NP58 whole entry, looked up): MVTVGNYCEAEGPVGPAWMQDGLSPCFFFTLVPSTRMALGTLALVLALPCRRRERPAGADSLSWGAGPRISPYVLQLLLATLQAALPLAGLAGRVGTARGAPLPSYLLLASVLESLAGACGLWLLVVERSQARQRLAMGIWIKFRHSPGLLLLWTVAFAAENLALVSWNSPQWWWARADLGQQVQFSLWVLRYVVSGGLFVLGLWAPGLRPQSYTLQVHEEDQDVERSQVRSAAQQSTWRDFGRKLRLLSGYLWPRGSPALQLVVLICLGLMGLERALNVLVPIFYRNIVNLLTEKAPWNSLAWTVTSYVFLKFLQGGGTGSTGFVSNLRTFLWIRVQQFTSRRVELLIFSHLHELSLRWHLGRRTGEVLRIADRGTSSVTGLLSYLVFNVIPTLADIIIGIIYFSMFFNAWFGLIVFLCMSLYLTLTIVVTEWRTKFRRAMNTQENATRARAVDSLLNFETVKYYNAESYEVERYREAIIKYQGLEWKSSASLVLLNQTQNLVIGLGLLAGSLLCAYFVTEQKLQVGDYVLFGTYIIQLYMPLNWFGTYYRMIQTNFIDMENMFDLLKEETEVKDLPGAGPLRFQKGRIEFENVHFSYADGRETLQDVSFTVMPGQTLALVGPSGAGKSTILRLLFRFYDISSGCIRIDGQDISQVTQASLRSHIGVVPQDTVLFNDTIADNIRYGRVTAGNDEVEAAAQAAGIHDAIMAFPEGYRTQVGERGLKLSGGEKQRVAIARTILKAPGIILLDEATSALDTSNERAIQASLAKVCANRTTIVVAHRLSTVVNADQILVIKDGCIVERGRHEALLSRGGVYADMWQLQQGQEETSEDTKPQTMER
# [16] = promoters of myeloid differentiation in arrested cells, primary screen, cell-based, GFP/MAC1 double positive, flow cytometry, validation set (AID 588685;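 active = differentiation response of at least 50%, scaled between solvent and reference control, from cells with both markers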;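 also: compound exposure lasts four days before antibody staining and flow analysis; 0% = DMSO wells and 100% = 5 µM fulvestrant positive control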); conditions: ER-HoxA9 marrow cells, stronger effect = higher value, normalized: vehicle 0, fulvestrant 100
SMILES,percent of DMSO control GFP [1],GFP response vs DMSO [2],percent response of DMSO control [3],GFP response vs DMSO [4],"GFP response, % of DMSO [5]",double positive events [6],vesicle binding response [6],inhibition [7],superoxide response (% of plate) [8],aptamer binding inhibition [9],response [10],inhibition [11],response [12],binding (% of control) [13],efflux inhibition (fraction of control) [14],inhibition [15],differentiation response [16]
O=C(O)[C@H](Cc1ccccc1)NC(=O)N1CCC(Cc2ccccc2)CC1,104% (inactive),102% (inactive),96% (inactive),100% (inactive),99.9% (inactive),67%,122% (inactive),-0.31% (inactive),108% (inactive),-6% (inactive),9.92% (inactive),4.86% (inactive),0.86% (inactive),99.5% (inactive),-0.18 (inactive),6% (inactive),-5.68% (inactive)
COc1cccc2c(=O)c3ccccc3oc12,93.9% (inactive),117% (inactive),111% (inactive),74.3% (inactive),88% (inactive),61.1%,134% (inactive),-9.06% (inactive),109% (inactive),2% (inactive),-12.3% (inactive),-2.99% (inactive),0.55% (inactive),96% (inactive),0.27 (inactive),15% (inactive),-3.28% (inactive)
O=C(Oc1ccc2c3c(c(=O)oc2c1)CCCC3)c1ccco1,101% (inactive),101% (inactive),96% (inactive),102% (inactive),85% (inactive),62.5%,126% (inactive),-6.04% (inactive),99.3% (inactive),5% (inactive),5.57% (inactive),11.5% (inactive),0.75% (inactive),96.5% (inactive),0.62 (active),6% (inactive),-5.68% (inactive)
OCC(O)CN1CCN(c2ccccc2)CC1 (stereo not drawn),99.3% (inactive),103% (inactive),90.5% (inactive),103% (inactive),102% (inactive),59.4%,145% (inactive),9.1% (inactive),99.2% (inactive),7% (inactive),-29.2% (inactive),-3.7% (inactive),-24.2% (inactive),96.2% (inactive),-0.04 (inactive),9% (inactive),11.8% (inactive)
CCOc1ccc(N2C(=O)CNC2=S)cc1,106% (inactive),106% (inactive),105% (inactive),110% (inactive),109% (inactive),66.1%,202% (inactive),-0.27% (inactive),105% (inactive),2% (inactive),-17.9% (inactive),11.9% (inactive),-2.61% (inactive),106% (inactive),-0.09 (inactive),-4% (inactive),3.88% (inactive)
O=C(CCc1c[nH]c2ccccc12)NCc1ccco1,102% (inactive),106% (inactive),93.8% (inactive),109% (inactive),106% (inactive),63%,201% (inactive),3.99% (inactive),98.4% (inactive),-3% (inactive),-21.7% (inactive),33.1% (inactive),1.49% (inactive),103% (inactive),0.04 (inactive),5% (inactive),0.92% (inactive)
CC(CCCC(C)(C)O)NC(=O)c1ccc(OC2CCN(C(=O)C3CC3)CC2)cc1 (stereo not drawn),102% (inactive),96.3% (inactive),98.6% (inactive),108% (inactive),99.8% (inactive),60.9%,200% (inactive),20.1% (inactive),97.8% (inactive),1% (inactive),-15.1% (inactive),10.3% (inactive),-0.73% (inactive),101% (inactive),0.08 (inactive),3% (inactive),-12% (inactive)
COc1ccc(CCN=CC2=C(O)CC(C)(C)CC2=O)cc1,109% (inactive),106% (inactive),106% (inactive),91.4% (inactive),102% (inactive),62.4%,6690% (inactive),-2.53% (inactive),91.4% (inactive),-2% (inactive),-5.19% (inactive),-11.8% (inactive),2.74% (inactive),101% (inactive),0.02 (inactive),3% (inactive),1.22% (inactive)
COc1cc2c(cc1OC)CN(C(=O)c1ccc(S(=O)(=O)N(C)c3ccccc3)cc1)CC2,95.9% (inactive),101% (inactive),99.6% (inactive),115% (inactive),111% (inactive),73.5%,605% (inactive),5.69% (inactive),57.5% (active),1% (inactive),-14.1% (inactive),-6.13% (inactive),1.25% (inactive),96.2% (inactive),0 (inactive),5% (inactive),1.91% (inactive)
O=C1C(Cc2c[nH]c3ccccc23)NC(=S)N1Cc1ccccc1 (stereo not drawn),108% (inactive),102% (inactive),104% (inactive),91.5% (inactive),95.5% (inactive),67.5%,132% (inactive),8.29% (inactive),104% (inactive),1% (inactive),3.86% (inactive),2.2% (inactive),-1.19% (inactive),94.9% (inactive),0 (inactive),8% (inactive),7.13% (inactive)
CCSC(SCC)[C@H](O)[C@@H](O)[C@H](O)[C@H](O)CO,95.5% (inactive),113% (inactive),107% (inactive),74.8% (inactive),93.8% (inactive),58%,218% (inactive),6.46% (inactive),114% (inactive),7% (inactive),-7.81% (inactive),4.05% (inactive),-1.88% (inactive),104% (inactive),0.3 (inactive),6% (inactive),-2.46% (inactive)
COC(=O)c1ccc(-c2ncc(-c3cccc4ccccc34)o2)cc1,98.2% (inactive),104% (inactive),105% (inactive),125% (inactive),109% (inactive),61.1%,170% (inactive),-29.2% (inactive),97.3% (inactive),-1% (inactive),-17.7% (inactive),21.1% (inactive),-15.9% (inactive),90.5% (inactive),0.17 (inactive),1% (inactive),6.83% (inactive)
CCOC(=O)N1CCN(Cc2nc(Cc3cccc(F)c3)no2)CC1,102% (inactive),105% (inactive),100% (inactive),99.9% (inactive),101% (inactive),64.5%,171% (inactive),-3.57% (inactive),103% (inactive),5% (inactive),0.58% (inactive),-8.69% (inactive),2.06% (inactive),94.8% (inactive),0.02 (inactive),13% (inactive),4.15% (inactive)
N/C(=N\OC(=O)CCCOc1ccc(Cl)cc1Cl)c1ccncc1,96.4% (inactive),110% (inactive),108% (inactive),118% (inactive),92.4% (inactive),56.8%,142% (inactive),4.27% (inactive),103% (inactive),-1% (inactive),-12.7% (inactive),3.28% (inactive),-3.36% (inactive),102% (inactive),-0.005 (inactive),-7% (inactive),4.2% (inactive)
CCOC(=O)C1C(=O)OC2(CCOC(C)(C)C2)C1C(=O)OCC (stereo not drawn),109% (inactive),108% (inactive),102% (inactive),125% (inactive),108% (inactive),70.8%,8780% (inactive),10.5% (inactive),102% (inactive),5% (inactive),16.1% (inactive),-2.89% (inactive),-6.07% (inactive),102% (inactive),0.15 (inactive),6% (inactive),-4% (inactive)
OCCN(Cc1nc(-c2ccc3c(c2)OCO3)no1)Cc1cccs1,97.6% (inactive),102% (inactive),91.3% (inactive),109% (inactive),89.4% (inactive),65.7%,118% (inactive),9.63% (inactive),88.2% (inactive),1% (inactive),23.6% (inactive),-7.29% (inactive),-1.85% (inactive),109% (inactive),-0.28 (inactive),6% (inactive),15.9% (inactive)
CCCCC[C@H](O)/C=C/C1=C(CCCCCCC(=O)O)C(=O)CC1,105% (inactive),106% (inactive),101% (inactive),95.9% (inactive),103% (inactive),56.3%,98.4% (inactive),-9.13% (inactive),99.9% (inactive),4% (inactive),2.65% (inactive),1.77% (inactive),31% (active),101% (inactive),0.125 (inactive),3% (inactive),-8.96% (inactive)
CSCCC1NC2(C(=O)Nc3ccc(Cl)cc32)[C@@H]2C(=O)N(C3CCCC3)C(=O)[C@H]12 (stereo partly drawn),101% (inactive),109% (inactive),103% (inactive),102% (inactive),98.9% (inactive),59.4%,121% (inactive),-37.3% (inactive),94.5% (inactive),6% (inactive),-27.1% (inactive),-6.32% (inactive),1.16% (inactive),109% (inactive),-0.29 (inactive),-10% (inactive),1.28% (inactive)
COc1ccc(C(CC(=O)N2CCOCC2)C(C)C)cc1 (stereo not drawn),100% (inactive),99.6% (inactive),101% (inactive),118% (inactive),106% (inactive),55.7%,56.1% (inactive),2.3% (inactive),77.9% (inactive),3% (inactive),-9.06% (inactive),-2.4% (inactive),1.44% (inactive),95.3% (inactive),-0.06 (inactive),7% (inactive),-18.4% (inactive)
